The text below walks through data of PubChem BioAssay AID1851 (National Center for Advancing Translational Sciences (NCATS), 2009).

Hit rate of the full screen: of about 16,000 compounds, about 5,100 (32%) were called active. About 25% were inconclusive and are not listed. Calls follow the shape of the dose curve; as a rule, active = well fitted curve in the direction sought with a large enough effect; inconclusive = small, poorly fitted or top-dose-only effect, or effect the other way; inactive = no such curve, though single readings can be large or run the other way. This is one part of the list.
% is scaled to controls: 0 for no effect and ±100 for the full control effect.

The target of the assay is Cytochrome P450 3A4 (Homo sapiens) (UniProt P08684). The assay is described as follows: Cytochrome panel assay with activity outcomes. The following applies: recombinant CYP, pro-luciferin dealkylation, luminescence, p450-cyp3a4; series mostly up to 57.1 µM; activity, negative = inhibition: at the top concentration.
Cytochrome P450 3A4 (Homo sapiens), sequence (P08684 whole entry, looked up): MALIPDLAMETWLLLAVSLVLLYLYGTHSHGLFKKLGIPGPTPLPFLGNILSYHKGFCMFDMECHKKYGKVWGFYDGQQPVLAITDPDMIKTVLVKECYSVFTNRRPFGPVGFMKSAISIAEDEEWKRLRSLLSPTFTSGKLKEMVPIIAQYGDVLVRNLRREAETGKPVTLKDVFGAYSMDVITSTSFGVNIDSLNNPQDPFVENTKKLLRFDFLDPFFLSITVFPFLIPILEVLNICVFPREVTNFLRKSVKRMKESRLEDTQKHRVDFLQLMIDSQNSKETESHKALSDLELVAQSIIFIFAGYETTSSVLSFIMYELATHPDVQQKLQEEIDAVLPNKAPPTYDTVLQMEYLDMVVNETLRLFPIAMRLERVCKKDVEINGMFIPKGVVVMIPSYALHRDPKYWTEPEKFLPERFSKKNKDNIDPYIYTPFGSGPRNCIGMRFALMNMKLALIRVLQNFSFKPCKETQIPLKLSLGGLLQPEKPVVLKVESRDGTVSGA
In the case of `CO[C@H]1COC(=O)C/C=C\[C@@H](C)[C@H](OC)COC(=O)[C@H]2CCCN2C(=O)C/C=C\[C@@H]1C`, the activity, negative = inhibition was -29.5% [at 11.4 µM] (inactive). Same read-out and setting: for `CN(C(=O)c1cnc(N2CCN(c3ncccn3)CC2)c2ccccc12)c1ccc(Cl)cc1` the value was 28.1% [at 11.4 µM] (inactive). As for `CCOc1ccc(NC(=O)Cn2nnc(C(=O)NCc3ccccc3OC)c2N)cc1`, the AC50 (usually the concentration giving half of the maximal activity seen) was 11.2 µM (active). For the molecule `Nc1ccc(S(=O)(=O)Nc2cnc3ccccc3n2)cc1`, the activity, negative = inhibition is -8.37% [at 11.4 µM] (inactive). On to `Nc1cccc2cc(S(=O)(=O)Nc3ccc(C(=O)O)cc3)ccc12`, for which the activity, negative = inhibition was -7.54% [at 11.4 µM] (inactive). Same read-out and setting: for `C[C@@]1(C(NC(=O)c2ccc(-c3ccccc3)cc2)c2ccc(Cl)cc2)C[C@H]1C1CCCCC1` (stereo partly drawn) the value was -13.8% (inactive).

For `N[C@@](CC(=O)O)(Cc1ccccc1)C(=O)O`, the activity, negative = inhibition was -4.69% [at 11.4 µM] (inactive). Same read-out and setting: next, `CC[N+](CC)(CC)CCOc1ccc(/C=C\c2ccccc2)cc1`: -9.87% (inactive). As for `CC1(C)CC(=O)C(CCCN2C(=O)c3ccccc3C2=O)C(=O)C1`, the “activity, negative = inhibition” value was -15.9% (inactive).

With `COc1cc(/C=N\Nc2ccc([N+](=O)[O-])cc2)ccc1OCC(=O)Nc1ccc(C)c(C)c1`, the AC50 is 3.98 µM (active). Same read-out and setting: next, `COc1ccc2nc(N3C(=O)CC(Cc4ccc(Cl)cc4)C3=O)sc2c1` (stereo not drawn): “inactive”.

As for `O=C(NC1CCCc2ccccc21)C1CCN(S(=O)(=O)N2CCCCCC2)CC1` (stereo not drawn), the AC50 was 7.94 µM (active). Same read-out and setting: next, `COc1ccccc1C1=NOC(COC(=O)c2ccc3ccccc3n2)C1` (stereo not drawn): 17.8 µM (active). Consider `CCCCN(Cc1ccccc1)C(=O)c1cnc2n(c1=O)CCS2`, for which the “activity, negative = inhibition” value was -24.7% (inactive).

`C/C(Cn1nc([N+](=O)[O-])cc1C)=N\NC(=O)c1ccc(O)cc1O`: the activity, negative = inhibition is -3.84% [at 2.29 µM] (inactive). Consider `CN(C)c1ncnc2ccc(-c3cccnc3)cc12`, for which the AC50 was 1 µM (active). On the same count and under the same terms, for `CCN1C(=O)C(CC(=O)Nc2ccc(OC)cc2)N(Cc2cccs2)C1=S` (stereo not drawn) the value was 3.98 µM (active). As for `CC(C)(CNC(=O)c1ccc([N+](=O)[O-])c(Cl)c1)CNC(=O)c1ccc([N+](=O)[O-])c(Cl)c1`, the AC50 is 8.91 µM (active). `CN(C)C(=O)c1ccc(-c2cc(N(C)Cc3ccco3)ncn2)cc1`: the “activity, negative = inhibition” value is 25.6% (inactive). Take `CC(=O)Nc1cccc(NC(=O)C2CCCN2C(=O)Nc2ccccc2C)c1` (stereo not drawn): the activity, negative = inhibition is 0.0054% [at 11.4 µM] (inactive). As to `CCCNc1nc(NCC)nc(OC)n1`, the “activity, negative = inhibition” value is 5.69% (inactive).

For `CC(C)(C)C(=O)NC(=C(Cl)Cl)P(=O)(O)O`, the “activity, negative = inhibition” value is 10.5% (inactive). Same read-out and setting: next, `c1ccc2cc(C3=NCCN3)ncc2c1`: -15.9% (inactive). Take `COc1ccc(NC(=O)CSc2nc(C)c3c(c2C#N)CCCC3)cc1`: the AC50 was 17.8 µM (active). As to `CN(CCCNC(=O)c1cccn2c(=O)c3ccccc3nc12)Cc1ccccc1`, the AC50 was 1 µM (active). `COC(=O)C(NS(=O)(=O)c1ccc(NC(C)=O)cc1)C(C)C` (stereo not drawn): the “activity, negative = inhibition” value is -23.1% (inactive). The same measure, in the same setting: next, `CCC1NC(=S)N(C2CCCCC2)C1=O` (stereo not drawn): -22.3% (inactive). On to `O=[N+]([O-])c1c(NCCO)cc(Sc2nc3ccccc3s2)c2nonc12`, for which the AC50 was 25.1 µM (active). With `CCCc1nn2c(=O)c(C(c3ccc(C)cc3)c3c(O)nc4sc(CCC)nn4c3=O)c(O)nc2s1`, the activity, negative = inhibition is -0.554% [at 2.29 µM] (inactive). Consider `Cc1ccccc1C(=O)c1cccn1CC(=O)NCc1ccco1`, for which the AC50 is 22.4 µM (active). `Nc1c(N=Nc2cccc(Cl)c2)c(=O)[nH]n1-c1ccccc1`: the activity, negative = inhibition was -21.9% [at 2.29 µM] (inactive). The same measure, in the same setting: next, `CN1CCN(c2ncc3nc(-c4ccccc4)c(=O)n(CCc4ccccc4)c3n2)CC1`: -5.29% (inactive); `O=C(O)CC[P+](c1ccccc1)(c1ccccc1)c1ccccc1`: 9.68% [at 11.4 µM] (inactive). The same measure, in the same setting: for `N[C@@]1(C(=O)O)CN[C@H](C(=O)O)C1` the value was 24.7% (inactive). With `CCOC(=O)CCCNC(=O)c1cncc(Br)c1`, the AC50 is 14.1 µM (active). On the same count and under the same terms, next, `COc1cc(C(=O)Nc2ccc(-c3nnc(-c4ccco4)o3)cc2)cc(OC)c1OC`: 7.08 µM (active). On to `C=CCNc1cnn(-c2ccc(C)cc2)c(=O)c1Cl`, for which the concentration at half-maximal activity (AC50) was 4.47 µM (active). Regarding `CCSc1nnc(NC(=O)C(C(F)(F)F)C(F)(F)F)s1`, the “activity, negative = inhibition” value was -17% (inactive). Turning to `COCCCNC(=O)c1c(NC(=O)c2cccs2)sc2c1CCCC2`, the AC50 was 15.8 µM (active).

For the molecule `O=C(O)/C=C\C(=O)N1Cc2cc3ccccc3nc2C1`, the activity, negative = inhibition is -8.05% [at 11.4 µM] (inactive). On the same count and under the same terms, for `Cc1ccsc1/C=N/Nc1nc(Cl)c(Cl)cc1Cl` the value was -21% [at 2.29 µM] (inactive); for `CCOc1ccc(N2C(=O)c3cccnc3C2=O)cc1`, -13.3% (inactive). Take `NCC(=O)Nc1ccccc1`: the activity, negative = inhibition was -12.7% [at 11.4 µM] (inactive). `CCN(CC)CCCN(Cc1cc2ccc(C)c(C)c2[nH]c1=O)C(=O)NC1CCCCC1`: the AC50 is 2.82 µM (active). Consider `CN(C)c1ncc2nc(-c3cccs3)c(=O)n(CCc3ccccc3)c2n1`, for which the “activity, negative = inhibition” value was -19% (inactive). Consider `CCCNC(=O)OC[C@@H]1O[C@H](CCO/N=C\C[C@H]2C=C[C@H](OC(C)=O)[C@@H](COC(C)=O)O2)C=C[C@@H]1Oc1ccc(OC)cc1`, for which the AC50 is 3.98 µM (active). Regarding `Cn1cccc1C(=O)N1CCC[C@@]2(CCN(c3ccncc3)C2)C1`, the AC50 is 1 µM (active).

For the molecule `CCCCCc1nc2c(=O)[nH]c3ccccc3c2o1`, the “activity, negative = inhibition” value is -8.01% (inactive).
